In the library only some 2.3% were active in any assay of this set; here they are far more common.
CHO-K1 Ca PAM – M1 PAM counterscreen hit in parental CHO-K1 cells. 360,000 tested, 0.02% active. ATP EC20, Fluo-8 calcium fluorescence; 0% at ATP EC20, 100% at ATP max. AID 602247. activation, % at 3 µM;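 active means activation above the run cutoff, the mean activation of all test compounds plus 3 SD, cut at about 40% in these data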;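 further: peak over basal fluorescence ratio in a 140 s read after ATP addition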
CHO-K1 Ca ag – M1 agonist counterscreen hit in parental CHO-K1 cells | Fluo-8 calcium fluorescence; scaled to maximal ATP response, vehicle zero | activation, % at 3 µM | 360,000 tested, 0.48% active | AID 602248; in the data active means activation above about 15%;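 further: untransfected CHO-K1 host cells lacking M1 receptor as counterscreen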
CHRM1 antagonist – human CHRM1 antagonism; P11229; inhibition, % at 3 µM; 360,000 tested, 1.3% active; CHO-K1 hM1, Fluo-8 calcium fluorescence, ACh EC80 antagonist; AID 588852;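 active means percent inhibition above its own plate's cutoff, namely the mean of that plate's compound wells plus 3 SD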;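 further: peak over basal fluorescence ratio during 140 s after agonist addition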
Target sequence (P11229 whole entry, looked up): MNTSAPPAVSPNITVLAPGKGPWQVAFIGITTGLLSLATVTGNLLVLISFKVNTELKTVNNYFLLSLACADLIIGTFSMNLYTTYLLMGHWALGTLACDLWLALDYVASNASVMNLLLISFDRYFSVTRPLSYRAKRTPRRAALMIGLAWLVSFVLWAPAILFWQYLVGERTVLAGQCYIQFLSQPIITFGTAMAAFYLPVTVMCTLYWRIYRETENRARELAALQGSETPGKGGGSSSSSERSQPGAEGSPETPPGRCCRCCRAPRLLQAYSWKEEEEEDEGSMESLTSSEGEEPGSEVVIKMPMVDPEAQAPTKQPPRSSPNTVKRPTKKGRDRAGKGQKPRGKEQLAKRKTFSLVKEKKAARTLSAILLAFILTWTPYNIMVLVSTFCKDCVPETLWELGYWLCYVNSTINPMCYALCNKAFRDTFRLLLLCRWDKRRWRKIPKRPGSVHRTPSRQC
CHRM1 agonist – human M1 muscarinic receptor agonism. P11229. CHO-K1 hM1, Fluo-8 calcium fluorescence, agonist mode; 0% DMSO, 100% acetylcholine EC100. activation, % at 3 µM. 360,000 tested, 0.33% active. AID 588814;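 active means activation above the run's mean compound activation plus 3 SD, cut at about 16% in these data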;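 further: peak over basal fluorescence ratio within a 140 s kinetic read after compound addition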
CHO-K1 Ca antag – counter-screen for M1 antagonists: effect in parental CHO-K1 cells; 360,000 tested, 0.6% active; AID 602250; ATP-induced calcium, Fluo-8 fluorescence; inhibition, % at 3 µM;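 active means inhibition above a per-plate cutoff, the plate's mean sample inhibition plus 3 SD, cut at about 24% in these data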
M1 PAM – human CHRM1 positive allosteric modulation; P11229; CHO-K1 hM1, Fluo-8 calcium fluorescence, ACh EC20; 0% = ACh EC20, 100% = maximal ACh; activation, % at 3 µM; 360,000 tested, 0.088% active; AID 588819; in the data active means activation above about 19%, passing the limit was not always enough
Numbers stand for hits; 0 = inactive; - = no result given.

SMILES	CHO-K1 Ca PAM	CHO-K1 Ca ag	CHRM1 antagonist	CHRM1 agonist	CHO-K1 Ca antag	M1 PAM
O=C(c1cc(-c2ccncc2)nc2ccc(Cl)cc12)N1CCN(Cc2ccc3c(c2)OCO3)CC1	0	0	0	0	0	0
COc1cc(S(=O)(=O)NCC2CCCO2)c(OC)cc1Cl (stereo unspecified)	0	0	0	0	0	25.9
C=C(C)CN1C(=O)C2(OCCO2)c2cc(Br)ccc21	0	0	0	0	0	0
CC(C)c1c(C(=O)N/N=C/c2cccs2)nnn1-c1nonc1N	0	33	0	34	0	0
CC(C)Cc1ccc(C(C)C(=O)Nc2ccc(O)cc2)cc1 (stereo unspecified)	0	29	50	54	34	0
CCOC(=O)N1CCN(C(=O)c2[nH]c(C(F)(F)F)nc2-c2ccccc2)CC1	0	0	0	0	0	0
O=c1[nH]nc(Cc2ccc(-c3cccc(Cl)c3)o2)c2ccccc12	0	0	0	0	24	0
COc1ccccc1NC(=S)NC(=O)Cc1ccc(Cl)cc1	0	0	0	0	0	0
Brc1ccc(-c2c[n+]3c(n2-c2ccccc2)SCC3)cc1	0	0	73	0	0	0
COC(=O)C1CCN(S(=O)(=O)c2cn(C)c(=O)n(C)c2=O)CC1	0	0	0	0	0	0
O=C(Nc1ccc(F)cc1)C(NC1CCCCC1)c1ccccc1 (stereo unspecified)	0	0	60	0	0	0
Fc1ccc(-c2nc3c(Cl)cc(C(F)(F)F)cn3c2Cc2cccc(Cl)c2)cc1	0	0	-	-	33	-
NCCCC(=O)N1c2ccccc2Sc2ccc(Cl)cc21	0	0	100	0	0	0
CN(C)c1ccc(-c2csc(C(O)c3cccc(Cl)c3)n2)cc1 (stereo unspecified)	0	0	41.5	18.5	0	0
COc1ccc(N=C2C(=O)Nc3ccc(C)c(Br)c32)cc1	0	0	0	0	25.8	0
Cc1ccc(Cl)cc1N1CCN(C(=O)CCS(=O)(=O)c2ccc3c(c2)NC(=O)CO3)CC1	0	15	37	0	0	0
CCc1ccc(CN2CCC(Oc3ccc(C(=O)N4CCCC4)cc3)CC2)cc1	0	0	82	0	0	0
O=C(COc1ccccc1)Nc1ccncc1	0	0	0	0	0	0
COc1ccc(/C(C)=N/NC(=O)c2ccc(CSc3cccc4cccnc34)cc2)cc1OC	0	0	0	51.0	0	0
CN(C)c1ccc(NS(=O)(=O)c2cc(Cl)ccc2Cl)cc1	0	0	0	0	0	0
CCOC(=O)C1(CCSC)NC(c2ccco2)C2C(=O)N(C)C(=O)C21 (stereo unspecified)	0	0	0	0	0	0
O=C(c1ccc(OC2CCN(Cc3ccc(F)cc3)CC2)cc1)N1CCCC1	0	0	0	0	0	0
c1ccc(CN2CCN(C(c3ccccc3)c3ccccc3)CC2)cc1	0	0	44.2	0	0	0
Cc1cc(C(=O)N2CCCc3ccccc32)ccc1[N+](=O)[O-]	0	0	0	0	0	0
COCCNC(=O)C(c1ccc(C)cc1)N(C(=O)C(=O)NC1CCCC1)c1ccc2c(c1)OCCO2 (stereo unspecified)	0	0	0	0	0	0
SMILES	CHO-K1 Ca PAM	CHO-K1 Ca ag	CHRM1 antagonist	CHRM1 agonist	CHO-K1 Ca antag	M1 PAM
CCCCNC(=S)N(C)/N=C/c1ccc(OCC(=O)Nc2c(C)cc(C)cc2C)c(OC)c1	0	0	0	0	0	0
OCCN1CCN(CC/C=C2/c3ccccc3Sc3ccc(C(F)(F)F)cc32)CC1	0	0	0	0	0	0
O=C(Nc1cccc(C(F)(F)F)c1)Oc1ccc(Cl)c2cccnc12	0	16	42	0	36	0
CC1CCN(CCCCOc2cccc(Br)c2)CC1	0	0	83.5	0	0	0
O=C(COC(=O)c1ccc(O)cc1O)NC(=O)Cc1ccccc1	0	18.4	0	32.7	0	0
CC(=O)N1CCOc2ccc(S(=O)(=O)N3CCC(C(=O)NCc4ccc(F)cc4)CC3)cc21	0	0	0	0	0	0
Cc1ccc(N2CC(C(=O)Nc3cccc(C(=O)NC4CC4)c3)CC2=O)cc1 (stereo unspecified)	0	0	0	0	0	0
CCOC(=O)c1c(-c2ccccc2)csc1NC(=O)/C(C#N)=C/c1ccc(O)c(OC)c1	0	0	0	17	0	0
CC1(C#CC[N+]2(C)CCCCC2)CCC2C(O1)c1ccccc1OC2(C)C (stereo unspecified)	0	0	82	103	0	0
Cc1ccc(Oc2ccc(NC(=O)c3ccco3)cc2)cc1	0	0	0	0	27	0
O=C(NCc1ccccc1)C1CCCN(c2ncnc3c2nc2n3CCCCC2)C1 (stereo unspecified)	0	0	0	0	0	0
COc1cccc(CC2(CO)CCN(CC3=CC[C@H]4C[C@@H]3C4(C)C)CC2)c1	0	0	36	0	0	0
CN1C[C@@H]2C(c3ccc(Cl)nc3)C3(c4cccnc4)CC2(C3)[C@H]1c1ccccc1 (stereo partly specified)	0	0	54	0	0	0
S=C(Nc1ccccc1)Nc1ccc(Cl)cn1	0	0	37	0	0	0
CC(=O)c1cccc(NC(=O)Nc2ccc3c(c2)N(C)C(=O)CS3)c1	0	0	35	0	0	0
O=C(NCc1cccs1)C1CCCN(C(=O)Nc2ccccc2)C1 (stereo unspecified)	0	0	0	0	0	0
CN(CCCCCCCCC(=O)/C=N/O)Cc1ccccc1	0	0	68.7	0	0	0
Cc1ccc(S(=O)(=O)N2CCC(C(=O)OCC(=O)N(C)C3CCCCC3)CC2)cc1C	0	0	0	0	0	0
O=C(N/N=C/c1ccncc1)c1ccc(OCc2ccccc2)cc1	0	0	0	21	0	0
O=C(O)CNC(=O)c1ccccc1F	0	0	0	0	0	0
CCOC(=O)CCCCC(=O)c1[nH]c(=O)[nH]c1CSc1nnc2c3ccccc3n(C(C)C)c2n1	0	0	0	0	0	0
Cc1cc(/C=C(\C#N)C(N)=O)c(C)n1-c1ccc(N2CCOCC2)c([N+](=O)[O-])c1	0	0	0	34	0	0
CCOC(=O)[C@]12CCC=C1N(Cc1cccc3ccccc13)C(=O)[C@H](CC(=O)NCC1CCCCC1)C2	0	0	-	-	0	-
COc1ccccc1NC(=O)C(=O)N1CCCC1	0	15.9	0	0	0	0
CN(C)CCCN(C(=O)c1ccco1)c1nc2c(F)cccc2s1	0	0	47.2	0	0	0
SMILES	CHO-K1 Ca PAM	CHO-K1 Ca ag	CHRM1 antagonist	CHRM1 agonist	CHO-K1 Ca antag	M1 PAM
O=c1c2cc(NC(=S)NCCN3CCCCCC3)ccc2nc2n1CCCCC2	0	0	0	0	0	0
Cc1c(C(=O)NC2CCN(Cc3ccccc3)C2)oc2c(Cl)cccc12 (stereo unspecified)	0	0	0	0	0	0
CC1(C(=O)OCC(=O)Nc2ccc(S(=O)(=O)N3CCOCC3)cc2)CC1(Cl)Cl (stereo unspecified)	0	0	0	0	0	0
CN(CC(=O)NCc1ccccc1)CC(=O)Nc1ccc(Cl)c(C(F)(F)F)c1	0	0	0	0	0	0
CCCCn1nnnc1C(c1cc2ccccc2o1)N(CCN(C)C)Cc1ccccc1 (stereo unspecified)	0	0	-	-	0	-
CC(C)[C@H](NC(=O)[C@@H]1Cc2c([nH]c3ccccc23)C2c3ccccc3C(=O)N21)C(=O)N1CCC[C@@H]1C(=O)O (stereo partly specified)	0	0	0	0	0	0

Assay outcomes deposited in PubChem by The Scripps Research Institute Molecular Screening Center.
